# High-throughput results from PubChem BioAssay.
# Most compounds without a hit are left out; they make up all but 2.6% or so of the library.
# Cruzain Triton = qHTS Assay for Promiscuous and Specific Inhibitors of Cruzain (with detergent) | AID 1478, 2009 | Potency, µM, inactives show max response, negative = inhibition, actives largely listed as inhibitors | purified cruzain, Z-FR-AMC fluorescence, 0.01% Triton | 200,000 compounds, 0.43% hits;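 note: plate controls were neutral wells for no effect and buffer without enzyme for full effect; nearly all actives have a fitted effect of over 40% in size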
# Target sequence (P25779 123-467 limits assumed): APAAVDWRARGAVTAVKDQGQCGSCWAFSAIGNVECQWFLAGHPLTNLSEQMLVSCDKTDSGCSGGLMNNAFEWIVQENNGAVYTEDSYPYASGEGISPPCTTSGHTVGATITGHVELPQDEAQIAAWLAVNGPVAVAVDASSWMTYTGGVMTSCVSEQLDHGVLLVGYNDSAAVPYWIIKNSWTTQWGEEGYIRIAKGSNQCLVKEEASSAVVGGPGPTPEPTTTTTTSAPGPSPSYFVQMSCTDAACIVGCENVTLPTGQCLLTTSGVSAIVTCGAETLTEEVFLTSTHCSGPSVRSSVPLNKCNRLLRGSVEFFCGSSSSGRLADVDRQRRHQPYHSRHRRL
#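 Detergent-containing run (0.01% Triton X-100) in acetate buffer pH 5.5 with 5 mM DTT: enzyme at 1.5 nM final, 15 min compound preincubation at room temperature, then 2 uM Z-FR-AMC substrate. Activity taken as 60 s fluorescence increase at 360/450 nm.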
# Cruzain noTriton = qHTS Assay for Promiscuous and Specific Inhibitors of Cruzain (without detergent); Potency, µM, for the others: max response, negative = inhibition, hits mostly inhibitors; 200,000 compounds, 2.3% hits; Cruzipain (Trypanosoma cruzi), P25779; purified cruzain, Z-FR-AMC fluorescence, no detergent;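 note: plate controls were enzyme without inhibitor for no effect and buffer without enzyme for full effect; nearly all actives have a fitted effect of over 40% in size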
#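 Purified cruzain at 1.5 nM, pre-incubated 15 min with compound at room temperature in 100 mM sodium acetate pH 5.5, 5 mM DTT, 0.00005% Triton X-100. Reaction started with 2 uM Z-FR-AMC; AMC fluorescence increase over 60 s gives rate.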
# * marks the source's active call; other numbers are inactive results; ? = inconclusive. Calls come from the whole dose curve; as a rule, active = well fitted curve in the direction sought with a large enough effect; inconclusive = small, poorly fitted or top-dose-only effect, or another doubt; inactive = no such curve, though single readings can be large; an effect the other way counts as inactive or inconclusive. Potency is the fitted concentration of half-maximal effect.
SMILES,Cruzain Triton,Cruzain noTriton
CNC1CCC(c2ccc(Cl)c(Cl)c2)c2ccccc21 (stereo unspecified),-7%,8%
Cc1nc(NC(=O)c2ccccc2)sc1-c1csc(N)n1,-9%,-14%
Cc1ccc(C(=O)/C=C/c2cn(CC(O)CN3CCc4ccccc43)c3ccccc23)cc1 (stereo unspecified),-4%,10µM*
O=[N+]([O-])c1ccccc1S(=O)(=O)NCCC1=CCCCC1,0%,-2%
C=CC1=C(C(=O)O)N2C(=O)C(NC(=O)/C(=N\O)c3csc(N)n3)C2SC1 (stereo unspecified),-10%,-2%
CC[C@@H]1C(c2ccccc2)=NN(c2ccc(Br)cc2)[C@H]1C(=O)N1CCOC1=O,-1%,25µM*
Cc1ccc(CSCCNC(=O)/C=C/c2ccc(Cl)cc2)cc1,4%,13µM*
Cc1ccc(NC(=O)Cn2c(=O)n(Cc3nc(-c4ccccc4)no3)c(=O)c3cc4c(cc32)OCO4)cc1F,-3%,13µM*
Cc1nc(NC2=NCN(CCCN3CCOCC3)CN2)nc2c(C)cccc12,?,25µM*
O=C(CSc1nnc(-c2cccs2)o1)Oc1ccc(Cl)cc1,-3%,-12%
COc1ccc(C(=O)c2c(N)c(-c3nc(-c4ccc5c(c4)OCO5)cs3)c3ccccn23)cc1,-4%,?
COc1cccc(-n2c(SCC(=O)c3ccccc3)nc3c([nH]c4ccccc43)c2=O)c1,3%,2%
Cc1ccc(CNC(=O)Cn2c(=O)n(-c3cccc(Cl)c3)c(=O)c3sc4ccccc4c32)cc1,-3%,13µM*
COc1cc2c(cc1OC)C(C(=O)Nc1ccc3c(c1)OCCO3)C(c1cccnc1)N(C)C2=O (stereo unspecified),4%,-13%
CCOC(=O)Cn1c(-c2nonc2NC(=O)c2ccccc2F)nc2ccccc21,-2%,25µM*
Cc1ccc(C)c(N2CCN(S(=O)(=O)c3ccc4[nH]c5c(c4c3)CCCCC5)CC2)c1,0%,7.9µM*
O=C1C=CC(=O)c2c1ccc1c2ccc2ccccc21,-11%,-14%
C(=N\Nc1nc2ccccc2[nH]1)/c1cccs1,-27%,?
Cc1nc2cccnc2n1C1CCN(S(C)(=O)=O)CC1,2%,-5%
CC(=O)c1ccc(NC(=O)c2ncn(-c3ccccc3)n2)cc1,-2%,-6%
COc1ccc(OC)c(-c2ccc(C(=O)O)o2)c1,-26%,6%
Cc1cccc(Oc2coc3cc(OC(=O)c4cc5ccccc5oc4=O)ccc3c2=O)c1,4%,5µM*
CC(C)c1ccc(NC(=O)CSc2nc3ccccc3nc2Cc2ccccc2)cc1,3%,-3%
O=S(=O)(O)c1ccc(NN(c2c(O)ccc3ccccc23)S(=O)(=O)O)cc1,-13%,2%
COc1cc(/C=N/NC(=O)COc2ccc(C)cc2)ccc1OC(=O)c1cccs1,-5%,?
SMILES,Cruzain Triton,Cruzain noTriton
CCOC(=O)CSc1nc(N)c(C#N)c(-c2ccc(OCC)cc2)c1C#N,-3%,0%
Cc1ccccc1Cc1c(C)nc2c(C(=O)NCc3ccc4c(c3)OCO4)cnn2c1C,-18%,-23%
Cc1cc(SCC(=O)N2CCC(c3noc4ccc(F)cc34)CC2)nc2ccccc12,-2%,-13%
O=C(Nc1ccccc1N1CCN(c2ccc(F)cc2)CC1)C12CC3CC(CC(C3)C1)C2,-3%,25µM*
CCN(CC)S(=O)(=O)c1ccc(Cl)c(NC(=O)COC(=O)c2cc(-c3ccccc3Cl)nc3ccccc23)c1,-4%,10µM*
N[C@H](Cc1ccc2oc3cc(=O)c4ccccc4c-3nc2c1)C(=O)O,-4%,-3%
CC(=O)Nc1cccc(Nc2nc3ccccc3n3c(C)nnc23)c1,-8%,3%
Cc1ccc(C)c(N2CCN(C(=O)c3ccc4nc(-c5ccco5)c(-c5ccco5)nc4c3)CC2)c1,-3%,0%
O=C(CC(C(=O)O)c1ccccc1)Nc1cccc2ccccc12 (stereo unspecified),1%,-3%
CCOC(=O)c1cccc(NC(=O)/C=C/c2ccc3c(c2)OCO3)c1,-8%,-11%
O=C(CNC(=O)c1ccccc1F)OCC(=O)N1CCCCC1,16µM*,?
Cc1ccc(-c2csc3ncnc(SCC(=O)c4ccc5c(c4)OCCO5)c23)cc1,4%,10µM*
Cc1c2cnn(-c3ccccc3)c(=O)c2c(C)n1CCCC(=O)Nc1cccc(F)c1,-6%,8%
COCCCNC(=O)c1cc2c(=O)n3cccc(C)c3nc2n(C(C)C)c1=N,25µM*,?
CCc1ccc(NC(=O)c2ccc3c(c2)N(Cc2ccc(C)cc2)CCS3)cc1,-5%,16µM*
NNC(=O)c1ccc(COc2ccccc2)cc1,-1%,9%
COc1ccccc1/C=N/NC(=O)C1=NNC(c2ccccc2)(c2ccccc2)C1,-10%,16µM*
Cc1ccc(C2c3c(-c4cc(C)ccc4O)n[nH]c3C(=O)N2Cc2ccco2)cc1 (stereo unspecified),-21%,?
CSc1cc(-c2ccc(Cl)cc2)n(Cc2ccccc2)c(=O)c1C#N,1%,25µM*
O=C(CC1S/C(=N/N=C/c2cccs2)NC1=O)Nc1ccc(Cl)c(Cl)c1 (stereo unspecified),-5%,20µM*
O=c1[nH]c(/C=C/c2ccccc2[N+](=O)[O-])nc2ccccc12,-4%,0%
CCOc1ccc(-n2c(SCc3ccc(C(=O)OC)o3)nc3c([nH]c4ccccc43)c2=O)cc1,-2%,20%
CCCC(=O)Nc1nc(C)c(-c2csc(Nc3ccc(Cl)cc3)n2)s1,-3%,13µM*
CCOC(=O)c1ccccc1NC(=O)CSc1cn(CC(=O)N2CCCCC2)c2ccccc12,-2%,-11%
CCC/C=C(\CCC)C(NP(=O)(c1ccccc1)c1ccccc1)c1ccc(C(F)(F)F)cc1 (stereo unspecified),0%,-4%
SMILES,Cruzain Triton,Cruzain noTriton
CC(=O)c1ccc(NC(=O)CN2C(=O)/C(=C/C(C)=C/c3ccccc3)SC2=S)cc1,-5%,10µM*
Cc1c(C)n(Cc2ccccc2)c2ccc(C(=O)NCc3ccco3)cc12,-5%,?
O=C(N/N=C/C=C/c1ccco1)c1cccnc1,-10%,-3%
Cc1oc(C)c2c(=O)cc(-c3ccc4c(c3)OCO4)cc(OC(=O)c3cccc(Br)c3)c12,-3%,25µM*
CC(NC(=O)/C(C#N)=C1\N=C(NC(=O)c2cccs2)c2ccccc21)c1ccccc1 (stereo unspecified),0%,16µM*
Cc1ccc(NC(=O)Cn2c(-c3nonc3N)nc3ccccc32)cc1Cl,0%,7.9µM*
Cc1cc(C(=O)COC(=O)CC2Sc3ccccc3NC2=O)c(C)n1-c1ccccc1 (stereo unspecified),-11%,?
CCOc1ccccc1N=C1SC(CC(=O)Nc2ccc(OC)cc2OC)C(=O)N1CCC1=CCCCC1 (stereo unspecified),-4%,?
